Results reported in the supplement of paper PMC11732987, “Enantioselective OTUD7B fragment discovery through chemoproteomics screening and high-throughput optimisation” (Communications Chemistry, 2025).

Tests used:
Assay in all cases: log2 ratio of Biotin-Ahx-Ub-VS probe labelling (fragment/DMSO); higher = less target engagement (more negative = stronger competition), active = hit call of the paper (q ≤ 0.05, log2 ratio ≤ -1)
Settings in all cases: compound concentration: 200 uM; treatment time: 3 h
USP34 = USP34 (UniProt Q70CQ2)
Outline: (§1)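 Using Biotin-Ahx-Ub-VS at 0.5 µM final for 1 h, DUBs were labelled in HEK293T lysate (495 µg per sample) that had first been treated in triplicate with fragment at 200 µM or vehicle for 3 h. NeutrAvidin enrichment, LysC and trypsin digestion and diaPASEF LC-MS/MS followed. Spectronaut label-free quantities were global-median-normalised. Values are average log2 fragment/vehicle ratios by unpaired t-test, using proteins with ≥2 unique peptides.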

USP36 = target: T1, USP36 (UniProt Q9P275)
T1 sequence (whole entry): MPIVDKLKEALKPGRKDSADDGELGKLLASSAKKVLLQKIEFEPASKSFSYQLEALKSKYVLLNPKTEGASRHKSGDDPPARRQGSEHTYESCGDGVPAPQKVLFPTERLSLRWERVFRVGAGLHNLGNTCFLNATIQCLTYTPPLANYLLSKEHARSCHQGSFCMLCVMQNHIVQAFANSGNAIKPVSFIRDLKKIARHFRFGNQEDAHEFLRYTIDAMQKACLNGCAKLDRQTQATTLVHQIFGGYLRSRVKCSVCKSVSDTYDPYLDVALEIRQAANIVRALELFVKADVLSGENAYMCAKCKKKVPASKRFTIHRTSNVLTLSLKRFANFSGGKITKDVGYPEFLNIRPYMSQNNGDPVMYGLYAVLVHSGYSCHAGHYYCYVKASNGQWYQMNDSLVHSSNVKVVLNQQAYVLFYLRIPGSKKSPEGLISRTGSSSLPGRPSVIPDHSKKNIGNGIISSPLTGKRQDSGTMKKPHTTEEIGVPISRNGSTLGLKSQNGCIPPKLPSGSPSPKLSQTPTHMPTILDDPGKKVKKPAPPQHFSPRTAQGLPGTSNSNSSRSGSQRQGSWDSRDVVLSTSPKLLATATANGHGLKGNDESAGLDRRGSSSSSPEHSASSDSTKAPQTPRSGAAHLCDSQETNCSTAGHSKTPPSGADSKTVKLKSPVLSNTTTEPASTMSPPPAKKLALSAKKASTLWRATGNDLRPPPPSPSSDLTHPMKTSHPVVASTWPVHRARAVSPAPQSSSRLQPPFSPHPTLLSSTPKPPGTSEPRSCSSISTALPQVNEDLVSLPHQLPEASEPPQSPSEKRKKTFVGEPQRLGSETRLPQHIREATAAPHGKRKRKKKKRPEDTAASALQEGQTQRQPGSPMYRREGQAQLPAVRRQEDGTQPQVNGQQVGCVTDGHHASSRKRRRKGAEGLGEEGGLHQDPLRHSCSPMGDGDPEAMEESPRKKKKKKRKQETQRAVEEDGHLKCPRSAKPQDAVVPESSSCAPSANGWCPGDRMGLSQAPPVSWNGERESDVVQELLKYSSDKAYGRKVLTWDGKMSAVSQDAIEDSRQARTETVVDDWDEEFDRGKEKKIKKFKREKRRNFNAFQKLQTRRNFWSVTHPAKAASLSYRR
Outline: as §1

USP38 = target: T2, USP38 (UniProt Q8NB14)
T2 sequence (whole entry): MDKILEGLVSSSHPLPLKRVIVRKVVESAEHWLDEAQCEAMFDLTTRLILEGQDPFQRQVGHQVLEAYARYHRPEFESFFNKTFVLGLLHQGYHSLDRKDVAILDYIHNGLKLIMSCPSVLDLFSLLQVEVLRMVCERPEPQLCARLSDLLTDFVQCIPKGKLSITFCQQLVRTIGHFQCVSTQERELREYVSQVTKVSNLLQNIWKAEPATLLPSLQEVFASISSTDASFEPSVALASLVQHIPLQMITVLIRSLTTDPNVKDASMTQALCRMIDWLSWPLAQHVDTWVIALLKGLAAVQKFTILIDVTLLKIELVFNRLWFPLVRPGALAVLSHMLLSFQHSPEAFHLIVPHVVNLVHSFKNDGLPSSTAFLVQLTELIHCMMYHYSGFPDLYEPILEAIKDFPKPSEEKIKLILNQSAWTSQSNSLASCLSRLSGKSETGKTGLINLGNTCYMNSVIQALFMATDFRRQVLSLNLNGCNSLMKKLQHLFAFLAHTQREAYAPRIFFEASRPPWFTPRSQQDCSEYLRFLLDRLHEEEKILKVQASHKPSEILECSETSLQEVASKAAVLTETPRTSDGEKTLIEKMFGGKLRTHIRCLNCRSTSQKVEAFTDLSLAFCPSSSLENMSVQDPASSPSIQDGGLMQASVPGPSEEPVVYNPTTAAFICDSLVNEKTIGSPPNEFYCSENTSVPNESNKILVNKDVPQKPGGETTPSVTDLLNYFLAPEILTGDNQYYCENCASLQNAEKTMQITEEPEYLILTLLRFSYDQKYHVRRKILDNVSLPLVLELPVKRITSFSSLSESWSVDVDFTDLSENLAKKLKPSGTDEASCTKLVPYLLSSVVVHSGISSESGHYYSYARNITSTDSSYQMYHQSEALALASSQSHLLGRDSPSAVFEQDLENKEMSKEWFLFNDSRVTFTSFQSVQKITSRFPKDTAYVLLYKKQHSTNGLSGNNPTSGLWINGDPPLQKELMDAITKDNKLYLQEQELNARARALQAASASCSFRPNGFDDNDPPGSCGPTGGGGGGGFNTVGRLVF
Outline: as §1

USP39 = target: T3, USP39 (UniProt Q53GS9)
T3 sequence (whole entry): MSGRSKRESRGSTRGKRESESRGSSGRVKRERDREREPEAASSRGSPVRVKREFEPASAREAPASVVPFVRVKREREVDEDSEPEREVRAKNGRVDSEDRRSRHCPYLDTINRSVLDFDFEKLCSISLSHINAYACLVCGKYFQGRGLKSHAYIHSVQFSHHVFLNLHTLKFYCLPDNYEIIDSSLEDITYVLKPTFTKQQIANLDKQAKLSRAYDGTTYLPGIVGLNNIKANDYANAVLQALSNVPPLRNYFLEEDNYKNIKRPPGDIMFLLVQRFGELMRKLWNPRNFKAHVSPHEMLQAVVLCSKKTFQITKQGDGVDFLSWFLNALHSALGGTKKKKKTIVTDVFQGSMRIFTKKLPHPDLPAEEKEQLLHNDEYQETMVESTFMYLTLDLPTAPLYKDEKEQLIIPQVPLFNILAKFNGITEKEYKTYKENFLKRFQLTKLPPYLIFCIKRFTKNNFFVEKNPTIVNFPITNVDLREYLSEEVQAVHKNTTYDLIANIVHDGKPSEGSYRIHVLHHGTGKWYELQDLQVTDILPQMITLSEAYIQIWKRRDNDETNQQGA
Outline: as §1

USP4 = target: T4, USP4 (UniProt Q13107)
T4 sequence (whole entry): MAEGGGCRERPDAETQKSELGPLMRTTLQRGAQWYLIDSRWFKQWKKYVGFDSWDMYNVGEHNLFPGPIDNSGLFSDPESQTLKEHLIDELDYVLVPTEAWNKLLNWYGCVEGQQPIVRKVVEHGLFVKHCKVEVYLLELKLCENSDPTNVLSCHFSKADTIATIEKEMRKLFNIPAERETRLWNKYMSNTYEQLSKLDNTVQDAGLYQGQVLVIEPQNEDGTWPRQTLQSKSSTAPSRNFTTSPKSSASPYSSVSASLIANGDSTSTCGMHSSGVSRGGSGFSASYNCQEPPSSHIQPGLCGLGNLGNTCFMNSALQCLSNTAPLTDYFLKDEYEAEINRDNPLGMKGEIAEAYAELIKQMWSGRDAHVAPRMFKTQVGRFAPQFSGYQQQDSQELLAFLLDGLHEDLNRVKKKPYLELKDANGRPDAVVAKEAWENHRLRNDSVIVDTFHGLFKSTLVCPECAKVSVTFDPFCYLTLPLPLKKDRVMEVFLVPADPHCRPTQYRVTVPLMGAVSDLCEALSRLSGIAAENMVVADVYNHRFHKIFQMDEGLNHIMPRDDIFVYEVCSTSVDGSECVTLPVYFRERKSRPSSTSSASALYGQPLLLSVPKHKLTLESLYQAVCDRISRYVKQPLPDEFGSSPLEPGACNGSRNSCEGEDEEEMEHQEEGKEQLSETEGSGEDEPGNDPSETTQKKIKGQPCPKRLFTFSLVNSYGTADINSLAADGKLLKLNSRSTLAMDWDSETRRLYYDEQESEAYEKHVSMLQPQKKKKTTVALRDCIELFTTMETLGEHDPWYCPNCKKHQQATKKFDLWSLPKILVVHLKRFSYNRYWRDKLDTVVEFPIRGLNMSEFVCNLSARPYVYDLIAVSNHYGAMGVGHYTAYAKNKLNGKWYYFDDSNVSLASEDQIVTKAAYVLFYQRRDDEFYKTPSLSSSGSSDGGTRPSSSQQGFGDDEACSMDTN
Outline: as §1

Measured: log2 ratio of Biotin-Ahx-Ub-VS probe labelling

Sequence of USP34 (Q70CQ2 whole entry, the tested form may be a part): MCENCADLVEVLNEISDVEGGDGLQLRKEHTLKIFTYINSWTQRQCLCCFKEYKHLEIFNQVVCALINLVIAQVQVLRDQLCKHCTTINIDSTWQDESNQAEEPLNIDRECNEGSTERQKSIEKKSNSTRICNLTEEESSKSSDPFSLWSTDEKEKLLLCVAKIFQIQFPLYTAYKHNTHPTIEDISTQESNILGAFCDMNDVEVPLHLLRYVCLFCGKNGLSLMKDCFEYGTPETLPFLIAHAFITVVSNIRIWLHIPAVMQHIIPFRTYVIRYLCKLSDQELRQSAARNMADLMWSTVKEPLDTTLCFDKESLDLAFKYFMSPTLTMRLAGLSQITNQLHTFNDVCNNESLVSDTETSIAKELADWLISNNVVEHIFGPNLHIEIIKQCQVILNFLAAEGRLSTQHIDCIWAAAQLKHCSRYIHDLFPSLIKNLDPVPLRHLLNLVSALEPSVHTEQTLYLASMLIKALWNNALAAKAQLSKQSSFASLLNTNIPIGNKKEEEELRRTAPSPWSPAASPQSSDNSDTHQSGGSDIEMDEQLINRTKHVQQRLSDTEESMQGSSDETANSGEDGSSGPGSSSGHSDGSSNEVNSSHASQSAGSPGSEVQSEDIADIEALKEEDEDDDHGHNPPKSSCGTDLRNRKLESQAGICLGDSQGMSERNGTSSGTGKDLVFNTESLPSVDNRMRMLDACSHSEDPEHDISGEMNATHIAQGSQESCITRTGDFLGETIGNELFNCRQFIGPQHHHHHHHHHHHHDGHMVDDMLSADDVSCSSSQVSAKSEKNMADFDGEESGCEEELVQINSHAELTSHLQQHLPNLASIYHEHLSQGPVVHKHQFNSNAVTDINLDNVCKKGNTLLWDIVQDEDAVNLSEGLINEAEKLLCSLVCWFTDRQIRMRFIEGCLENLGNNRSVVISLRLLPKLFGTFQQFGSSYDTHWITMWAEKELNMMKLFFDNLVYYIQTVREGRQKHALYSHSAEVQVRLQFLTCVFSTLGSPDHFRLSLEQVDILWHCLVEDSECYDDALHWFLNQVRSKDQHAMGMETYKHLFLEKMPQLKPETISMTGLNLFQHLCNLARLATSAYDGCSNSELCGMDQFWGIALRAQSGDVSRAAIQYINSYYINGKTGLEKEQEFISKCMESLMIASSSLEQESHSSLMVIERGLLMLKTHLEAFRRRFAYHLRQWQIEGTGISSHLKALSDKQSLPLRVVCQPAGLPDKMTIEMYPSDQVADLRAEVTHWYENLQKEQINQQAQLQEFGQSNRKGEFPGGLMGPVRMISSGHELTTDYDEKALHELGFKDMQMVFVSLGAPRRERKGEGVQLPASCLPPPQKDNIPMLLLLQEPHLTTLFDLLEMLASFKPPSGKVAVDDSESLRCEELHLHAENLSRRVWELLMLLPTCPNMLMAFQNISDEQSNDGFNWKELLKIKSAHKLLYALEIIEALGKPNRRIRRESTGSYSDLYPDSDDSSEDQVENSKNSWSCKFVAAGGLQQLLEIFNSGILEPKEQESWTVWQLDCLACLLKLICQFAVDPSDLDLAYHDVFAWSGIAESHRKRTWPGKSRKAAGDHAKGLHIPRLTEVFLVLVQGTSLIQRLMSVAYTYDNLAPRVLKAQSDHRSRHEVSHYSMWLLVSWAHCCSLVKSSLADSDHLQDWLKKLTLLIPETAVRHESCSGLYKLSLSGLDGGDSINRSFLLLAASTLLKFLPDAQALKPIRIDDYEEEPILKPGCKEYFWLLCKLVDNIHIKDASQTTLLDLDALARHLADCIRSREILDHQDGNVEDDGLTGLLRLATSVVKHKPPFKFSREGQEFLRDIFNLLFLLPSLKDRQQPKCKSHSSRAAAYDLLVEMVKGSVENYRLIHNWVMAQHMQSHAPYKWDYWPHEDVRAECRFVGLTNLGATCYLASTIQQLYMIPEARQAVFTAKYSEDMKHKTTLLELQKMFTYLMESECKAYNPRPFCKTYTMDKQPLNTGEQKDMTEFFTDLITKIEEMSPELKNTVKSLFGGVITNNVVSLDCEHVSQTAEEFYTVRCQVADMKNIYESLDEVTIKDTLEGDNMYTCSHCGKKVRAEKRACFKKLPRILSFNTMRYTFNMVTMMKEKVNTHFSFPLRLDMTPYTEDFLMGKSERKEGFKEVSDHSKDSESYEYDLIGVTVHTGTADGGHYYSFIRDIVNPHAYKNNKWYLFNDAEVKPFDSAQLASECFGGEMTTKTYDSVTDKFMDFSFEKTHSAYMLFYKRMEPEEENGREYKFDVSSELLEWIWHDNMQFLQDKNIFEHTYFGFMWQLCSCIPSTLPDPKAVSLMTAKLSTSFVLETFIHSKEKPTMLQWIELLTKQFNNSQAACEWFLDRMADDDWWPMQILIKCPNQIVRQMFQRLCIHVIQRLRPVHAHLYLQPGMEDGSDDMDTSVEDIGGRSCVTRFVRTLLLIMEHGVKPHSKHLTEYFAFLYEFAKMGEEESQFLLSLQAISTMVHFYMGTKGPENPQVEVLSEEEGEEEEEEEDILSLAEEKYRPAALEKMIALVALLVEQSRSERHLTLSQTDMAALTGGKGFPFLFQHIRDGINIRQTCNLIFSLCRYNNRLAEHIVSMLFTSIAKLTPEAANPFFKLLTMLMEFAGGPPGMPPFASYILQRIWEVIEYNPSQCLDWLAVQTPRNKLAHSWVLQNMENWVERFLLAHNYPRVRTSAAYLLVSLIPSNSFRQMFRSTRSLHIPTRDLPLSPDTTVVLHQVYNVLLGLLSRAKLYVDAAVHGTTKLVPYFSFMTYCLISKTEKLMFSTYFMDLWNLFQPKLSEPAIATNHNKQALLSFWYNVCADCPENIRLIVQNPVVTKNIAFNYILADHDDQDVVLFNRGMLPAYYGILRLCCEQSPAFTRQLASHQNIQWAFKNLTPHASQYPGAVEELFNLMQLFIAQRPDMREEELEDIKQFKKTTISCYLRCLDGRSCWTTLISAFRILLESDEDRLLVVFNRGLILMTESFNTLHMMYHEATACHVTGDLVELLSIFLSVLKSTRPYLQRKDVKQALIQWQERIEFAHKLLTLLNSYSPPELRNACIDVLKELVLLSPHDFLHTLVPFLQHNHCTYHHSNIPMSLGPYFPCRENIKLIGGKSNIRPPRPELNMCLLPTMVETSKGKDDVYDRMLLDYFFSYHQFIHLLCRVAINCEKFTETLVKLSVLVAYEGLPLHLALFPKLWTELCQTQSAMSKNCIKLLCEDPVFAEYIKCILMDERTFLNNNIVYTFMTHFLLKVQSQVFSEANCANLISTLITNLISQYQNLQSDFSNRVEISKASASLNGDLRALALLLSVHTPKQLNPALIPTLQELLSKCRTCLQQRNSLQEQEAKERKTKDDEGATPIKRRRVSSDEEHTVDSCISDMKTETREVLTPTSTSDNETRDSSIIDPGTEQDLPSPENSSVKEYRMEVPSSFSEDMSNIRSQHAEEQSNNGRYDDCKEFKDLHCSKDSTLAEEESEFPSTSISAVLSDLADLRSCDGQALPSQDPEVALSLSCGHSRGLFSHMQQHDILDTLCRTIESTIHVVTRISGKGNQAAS

CC(NC(=O)CCl)c1csc(-c2ccccc2)n1.Cl (stereo not given)
inactive: USP34 -0.477 | USP36 -0.276 | USP38 -0.266 | USP39 0.0283 | USP4 -0.166
